Rows were chosen to be rich in hits. Some 5.9% of all compounds tested hit in one or more screens of this group.
LANA-H2B inh – blocks KSHV LANA binding to histone H2A/H2B; Q9QR71; cell-free LANA-H2A/H2B peptide, fluorescence polarization; inhibition, % (test concentration not listed); 0.6% of 320,000 active; AID 2629; in the data active means inhibition mostly above about 10%, no sharp cut-off; inactive means mostly below about 6.7%
Rtt109 Vps75 – C. albicans Rtt109 histone acetyltransferase inhibition | AID 540336 | 0.16% of 330,000 active | purified Rtt109/Vps75, ThioGlo CoA-SH fluorescence, 4 h | inhibition, % at 34.9 µM | Q5AAJ8;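 active means inhibition of at least 50% in every replicate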
Target sequence (Q5AAJ8 whole entry, looked up): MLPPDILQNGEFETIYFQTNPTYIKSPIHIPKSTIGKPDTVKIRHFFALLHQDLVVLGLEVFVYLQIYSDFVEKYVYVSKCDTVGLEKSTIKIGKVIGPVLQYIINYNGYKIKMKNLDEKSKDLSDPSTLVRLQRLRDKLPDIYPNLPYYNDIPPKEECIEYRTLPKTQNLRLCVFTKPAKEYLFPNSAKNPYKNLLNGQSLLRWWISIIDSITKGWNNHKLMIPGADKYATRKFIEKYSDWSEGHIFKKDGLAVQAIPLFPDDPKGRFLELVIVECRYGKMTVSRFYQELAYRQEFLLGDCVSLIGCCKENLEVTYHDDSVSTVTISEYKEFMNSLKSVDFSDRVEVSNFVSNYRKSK
ALR inh – blocks human ALR sulfhydryl oxidase activity; 3.8% of 290,000 active; AID 485317; purified ALR, DTT oxidation, H2O2 HRP-luminol luminescence; P55789; inhibition, % (concentration not given with the values);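 active means mean replicate inhibition above about 79%, with every replicate also reaching it, limit read from the data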
Target sequence (P55789 whole entry, looked up): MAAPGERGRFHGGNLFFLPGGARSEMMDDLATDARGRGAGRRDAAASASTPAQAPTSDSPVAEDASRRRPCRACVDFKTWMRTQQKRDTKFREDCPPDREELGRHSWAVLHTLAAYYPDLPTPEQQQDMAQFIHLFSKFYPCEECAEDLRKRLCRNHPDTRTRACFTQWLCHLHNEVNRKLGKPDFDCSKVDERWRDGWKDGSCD
rCAG binder – binds r(CAG) RNA repeats; AID 651821; r(CAG) RNA repeat, TO-PRO-1 dye displacement fluorescence; inhibition, % at 3 µM; 1.3% of 370,000 active;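 active means inhibition above the plate cutoff, the mean of all test compounds on that plate plus 3 SD, cut at about 35% in these data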;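 further: higher means more dye released from RNA so lower well fluorescence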
ABHD5 PLIN5 PPI – inhibitors of human ABHD5-perilipin-5 interaction; Q00G26+Q8WTS1; Split G. princeps luciferase complementation, luminescence, 4 h; inhibition, % at 4 µM; 0.78% of 360,000 active; AID 602281;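 active means inhibition above the mean inhibition across every tested compound plus 3 SD, cut at about 22% in these data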
PRMT1 FP inh – inhibitors of human PRMT1; 1.3% of 370,000 active; Q99873; recombinant PRMT1, activity-based probe fluorescence polarization; inhibition, % at 2.79 µM;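 active means inhibition above about 21% made by adding two undisclosed values, limit read from the data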
Numbers stand for hits; 0 = inactive; ? = inconclusive; - = not tested or not shown.

SMILES	LANA-H2B inh	Rtt109 Vps75	ALR inh	rCAG binder	ABHD5 PLIN5 PPI	PRMT1 FP inh
Cc1cccc(N2CCN(C(=O)CCN3C(=O)C4C5C=CC(C5)C4C3=O)CC2C)c1 (centres undefined)	0	0	84	0	0	0
COc1ccc(CN2C(=O)CSCC2(C)C(=O)Nc2ccc3c(c2)OCCO3)cc1 (centres undefined)	-	-	-	0	0	0
CN(C)CCCn1c(=S)[nH]c2sc3c(c2c1=O)CCCC3	0	0	98.9	0	0	0
Cc1ccnc(SCC(=O)c2cccs2)n1	0	0	0	0	0	0
Cc1cc(NC(=O)CSc2c[nH]c3ccccc23)no1	0	0	99	0	0	0
O=C(NCc1cccnc1)c1cc2ccccc2oc1=O	0	0	0	0	0	0
Cc1cccc(C(=O)NC(=S)NNC(=O)c2cccs2)c1	0	0	99	0	0	0
Cc1ccc(NC(=O)Cc2sc(C)nc2-c2ccc(C)cc2)cc1	0	0	-	0	0	0
CCOc1cccc(Cc2c[nH]c(=O)[nH]c2=O)c1	-	-	-	0	0	0
O=C(NCc1ccccc1)[C@@H]1CCCN1C(=O)[C@H]1CCCN1C(=O)c1cccc(F)c1	-	-	-	0	-	0
O=C(CCNC(=O)c1ccccc1Cl)Nc1ccc(S(=O)(=O)Nc2nccs2)cc1	0	0	0	0	0	0
CCOC(=O)C(=O)Nc1nc(-c2ccccc2)c(-c2ccccc2)o1	0	0	87.6	0	0	0
O=C(/C(=C\c1ccccc1)c1nc2ccccc2[nH]1)c1ccc(Cl)cc1	0	0	-	0	0	0
CN(C)N1C(=O)CC(NNC(=O)c2ccncc2)C1=O (centres undefined)	0	0	86	0	0	0
CCOc1ccc(NC(=O)CCN2CCN(c3ccccc3)CC2)cc1	0	0	0	0	0	0
COc1cc(/C=N/N2C(=O)CSC2=S)ccc1O	0	0	-	0	0	0
Nc1ccn([C@@H]2O[C@H](C(=O)N(CCC3=CCCCC3)CC3CC3)[C@@H](O)[C@H]2O)c(=O)n1	-	-	-	0	0	0
CC1(C(=O)NS(=O)(=O)C2CC2)CCN(C(=O)c2cccc(Cl)c2)C1 (centres undefined)	-	-	-	0	0	0
Cc1cc(C)cc(CC(=O)N2CCC2(C)C(=O)NS(=O)(=O)Cc2ccccc2)c1 (centres undefined)	-	-	-	0	0	0
CCOC(=O)N1CCC(NC(=O)CS(=O)Cc2nc(-c3ccc(OC)c(OC)c3)oc2C)CC1 (centres undefined)	0	0	100	0	0	0
COc1ccccc1CNC(=O)COC(=O)c1cc(C)nc2ccccc12	0	0	0	0	0	0
COC(=O)c1ccc2nc(-c3cccc(Cl)c3)c(Cc3ccccc3OC)n2c1	-	-	-	0	0	0
Cc1cc(C(=O)NC2CCCc3c2cnn3-c2ccc(C)c(C)c2)no1 (centres undefined)	0	0	88.8	0	0	0
COc1ccccc1C(=O)n1nc(-c2ccco2)nc1SC	0	0	98.1	0	0	0
CCn1c(SCC(=O)c2ccc(O)c(O)c2)nnc1-c1ccccc1	0	0	98	0	0	0
SMILES	LANA-H2B inh	Rtt109 Vps75	ALR inh	rCAG binder	ABHD5 PLIN5 PPI	PRMT1 FP inh
CCCCN(C)c1nc(C)nc2c1nnn2Cc1ccccc1	-	-	-	0	-	0
Cc1ccc(S(=O)(=O)N(C(=O)c2ccncc2)c2ccc(OC(=O)c3ccncc3)c3ccccc23)c(C)c1	0	?	0	-	32.5	-
COc1cccc(NC(=O)CSc2nnc(-c3ccco3)c(-c3ccco3)n2)c1	0	0	98.8	61.0	0	47.3
COc1ccc(-c2nc(CS(=O)CC(=O)NC3CCCCC3)c(C)o2)cc1 (centres undefined)	0	0	0	0	0	0
CN(C)C1(CNC(=O)C2CCC(=O)N(Cc3ccc(Cl)cc3)C2)CCCCC1 (centres undefined)	11.2	0	0	0	0	0
Cc1ccc2nc(-c3ccc(NC(=O)CSc4nnc(Cc5cccs5)n4C)cc3)sc2c1	-	-	-	0	-	0
Clc1ccc(NCc2cccnc2)cc1	0	0	99.1	0	0	0
COc1ccc(C(=O)OCCN2CCN(C3CN(Cc4cn(Cc5ccccc5C(F)(F)F)nn4)S(=O)(=O)C3)CC2)cc1OC (centres undefined)	-	-	-	0	-	0
Cc1ccc(C2c3[nH]c4ccccc4c3C[C@H]3C(=O)N(c4ccccc4C(=O)NCCN4CCOCC4)C(=O)N23)cc1 (some centres undefined)	0	0	0	0	0	0
O=C(O)c1ccc(/C=C2\CCCc3c2nc2ccccc2c3C(=O)O)cc1	0	0	0	0	0	0
O=C(O)c1cc(N/N=C/c2ccc(N3CCOCC3)s2)ccc1Cl	-	0	-	75	0	33
Cc1nc2ccccc2nc1SCC(=O)N1CCC(C)CC1	0	0	0	0	0	0
Cc1c(N2C(=O)/C(=C3\C(=O)N(CC(=O)O)c4ccccc43)SC2=S)c(=O)n(-c2ccccc2)n1C	22.4	0	0	0	0	0
Fc1cccc(Cc2c(C3CCCCC3)nc3c4ccccc4ccn23)c1	-	-	-	0	0	0
COc1cccc(N2CCN(c3ccc4nnc(CCC(=O)Nc5ccccn5)n4n3)CC2)c1	0	0	95	0	0	0
Cc1cccc(NC(=O)C2CCN(S(=O)(=O)c3c(C)noc3/C=C/c3ccco3)CC2)n1	0	0	0	0	23	0
CCOC(=O)[C@]12CCCC=C1N(Cc1cccc3ccccc13)C(=O)[C@H](CC(=O)N1CCCC1)C2	-	-	-	0	0	0
COc1ccc(-n2ccnc(SCC(=O)NC3CCCC3)c2=O)cc1OC	-	0	-	0	0	0
CSc1nsc(/C=C/Nc2ccc(O)cc2C)c1C#N	0	0	0	0	0	53.2
Cc1sc2nc(CSc3nc4ccccc4s3)[nH]c(=O)c2c1C	0	-	99	0	-	0
COc1ccc(C(=O)n2nc(-c3ccco3)nc2N)cc1	0	0	0	0	0	0
CN(C)c1ccc(NC(=O)CSc2nnc(C3CCCCC3)n2N)cc1	0	0	99	0	0	0
Cc1cc(-c2n[nH]c(=S)n2/N=C/c2ccc(Cl)c([N+](=O)[O-])c2)n[nH]1	0	0	97	0	0	0
O=C(CSc1ccc2c(c1)OCCO2)NCc1ccccc1	0	0	0	0	0	0
N#C/C(=C\c1cc2ccccc2nc1N1CCCCC1)C(N)=O	0	0	93.1	0	0	0
CCc1ccccc1Nc1nc2ccccc2n1C	0	0	98	0	0	0
C/C(N)=C(/C#N)C(=O)COC(=O)CSc1ccc2ccccc2c1	0	0	0	0	0	0
CCOc1ccc(-c2cc3nc(C4CCN(C(=O)OC(C)(C)C)CC4)c(C(=O)O)cn3n2)cc1	0	0	98	70	0	0
CC(C)CN1C(=O)C[C@]2(C(=O)N(C)c3ccc(NC(=O)c4cc(F)ccc4F)cc32)C1c1ccccc1 (some centres undefined)	-	-	-	0	-	0
